The panel holds about 83,000 compounds, 20% with a hit somewhere; the sample as a whole holds those more often.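 Percent growth is the endpoint: 0 to 100 indicates growth inhibition (40 means 60% inhibition), 0 means no net growth, and negative values indicate cell death.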 Values without a mark were called inactive. Active and inactive are the calls of the source. Rule for the calls: active = growth percent below 10; inactive = the rest.

In this experiment the test system is MDA-MB-468 breast. The experiment is described as follows: NCI-60 one-dose screen, 48 h (100 = growth as untreated, 0 = no growth, -100 = all killed). The conditions noted are these: 10 µM unless noted.
Regarding `CCc1nc(N)nc(N)c1C#CC(C)c1ccc(-c2ccncc2)cc1Cl` (stereo not given), the growth was 5.88% (active).

For `O=C(CN1CCN(c2ccccc2)CC1)N1CCN(c2nnc(-c3ccc(Cl)cc3)c(-c3ccc(Cl)cc3)n2)CC1`, the growth was 78.7%.

Turning to `COc1ccc(Cn2cc3c(c2)-c2oncc2CC3)cc1OC`, the growth was -7.7% (active).

Turning to `Cc1ccc(C(NC(=O)c2ccccc2)c2ccc3cccnc3c2O)cc1` (stereo not given), the growth is -26.6% (active).

On to `COC(=O)C(c1ccccc1)C(CC(=O)c1ccccc1)c1ccccc1` (stereo not given), for which the growth is 87.5%.

As to `O=C1C=CC(=O)N1c1ccccc1`, the growth is 106%.

As to `CCOc1nc(-c2ccccc2)cc2c(O)c(C(=O)N/N=C/c3ccc(OC)cc3)[nH]c(=O)c12`, the growth is 61.9%.

Consider `CCCCN(CCCC)CC(O)CN(CC)CC` (stereo not given), for which the growth was 101%.

`COc1ccccc1-n1c(-c2ccc(O)cc2C)cn2c3c(=O)[nH]c(=O)n(C)c3nc12`: the growth was 88.6%.

For the compound `COc1ccc(/C=C(\C#N)n2nnc3ccc(Cl)cc32)cc1`, the growth was 28.9%.

With `Cc1cccc(C)c1NC(=O)CN(CC(C)C)CC(O)COc1ccccc1` (stereo not given), the growth is 94.5%.

For `C/C(=C\CCc1ccoc1)CC/C=C(\C)CCCN1CCSCC1`, the growth was 22.6%.

`CCc1c2c(nc3ccc(OC(=O)N4CCC(N5CCCCC5)CC4)cc13)-c1cc3c(c(=O)n1C2)COC(=O)[C@]3(O)CC`: the growth was -31.2% (active).

In the case of `Cc1ccc(-c2nc(N3CCNCC3)c3oc(-c4ccc(C)cc4)nc3n2)cc1`, the growth was -33.5% (active).

As to `C[C@]12CC[C@@H]3c4ccc(OS(=O)(=O)O)cc4CC[C@H]3[C@@H]1CC[C@@H]2NS(=O)(=O)c1ccc(-c2ccccc2)cc1`, the growth was 76.8%.

For the origin of these results see PubChem BioAssay (NCI).
